Bioassay records from PubChem.
The full list was thinned out, with hits kept by preference.
APE1 inh-1 – APE1 (human) endonuclease inhibition | P27695 | recombinant APE1, TAMRA/BHQ-2 abasic DNA cleavage fluorescence | Potency, µM (highest dose often 65.8 µM), for inactives: top-dose activity change, negative = inhibition, most hits filed as inhibitors | hit rate 0.35% among 350,000 | AID 2517;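 note: plate controls were vehicle for no effect and reference inhibitor for full effect; nearly all actives have a fitted effect of over 55% in size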
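Kinetic fluorescence read (525 ex/598 em nm, three reads 60 s apart) of AP-site incision; signal = third minus first read. Enzyme 0.75 nM, dual-labelled THF duplex 50 nM, compound preincubation 15 min RT.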
BLM helicase inh – inhibitors of human Bloom syndrome helicase BLM. recombinant BLM DNA unwinding, fluorescence dequenching. Potency, µM (top dose mostly 56.1 µM), for the others: at the highest dose activity change, negative = inhibition, usual class: inhibitors. hit rate 0.2% among 350,000. AID 2528;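 note: plate controls were vehicle for no effect and no enzyme for full effect; nearly all actives have a fitted effect of over 35% in size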
RECQ1 inh – blocks DNA unwinding by human RECQ1; P46063; RECQ1 DNA unwinding, red fluorescence kinetic read; Potency, µM (series often up to 57.3 µM), for the others: top-dose activity, negative = inhibition, hits mostly inhibitors; hit rate 0.54% among 240,000; AID 2549;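 note: plate controls were vehicle for no effect and no enzyme for full effect; nearly all actives have a fitted effect of over 30% in size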
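RECQ1T1 50 nM; forked duplex (20 bp + 30-nt ss tails) 200 nM, ATP 2 mM final; pH 8.0, 2 mM MgCl2, 2.5 ug/ml poly(dI-dC); 15 min compound preincubation; discontinuous kinetic read over 2 h at RT.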
L3MBTL1 block – L3MBTL1 (human) inhibition | Q9Y468 | AlphaScreen L3MBTL1–H3K9me1 peptide binding | Potency, µM (top dose mostly 57.1 µM), without a hit: top-dose activity, negative = inhibition, most hits filed as inhibitors | hit rate 0.66% among 230,000 | AID 485360; note: nearly all actives have a fitted effect of over 60% in size
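AlphaScreen proximity signal between nickel-chelate acceptor and streptavidin donor beads (final 10 ug/mL) reports binding of 50 nM L3MBTL1 to 75 nM biotin-H3 K9me1 peptide; complex incubated with compounds 30 min at room temperature; cefsulodin titration as control.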
JMJD2E inh – JMJD2E (human) inhibition; B2RXH2; JMJD2E catalytic domain, FDH-coupled NADH fluorescence (FDH is formaldehyde dehydrogenase); Potency, µM (titrated, usually from 57.1 µM), without a hit: at the top dose activity change, negative = inhibition, actives largely listed as inhibitors; hit rate 1.6% among 230,000; active = well fitted inhibition curve with a large enough effect, not every such curve was filed as active; inconclusive = small, poorly fitted or top-dose-only effect, or another doubt; inactive = no such curve, though single readings can be large or run the other way;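 note: 0% = wells with enzyme and -100% = buffer wells without enzyme; nearly all actives have a fitted effect of over 50% in size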
TDP1 inh – TDP1 (human) enzyme inhibition | Potency, µM (titrated, usually from 130 µM), inactives show at the highest dose activity change, negative = inhibition, hits mostly inhibitors | AID 485290 | recombinant TDP1, AlphaScreen DNA substrate cleavage | Q9NUW8 | hit rate 0.28% among 350,000; note: nearly all actives have a fitted effect of over 40% in size
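Tdp1 1 nM final; 15 min RT w/ cpd; substrate 15 nM, 5 min; beads 10 ug/ml, 10 min; AlphaScreen read. Neg ctrl: no enzyme.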
APE1 dye cs – DNA dye displacement counter-screen activity | shares compounds with APE1 inh-1 | hit rate 7% among 480 | Potency, µM (top dose mostly 28.5 µM), for the others: at the top dose activity change, negative = inhibition, hits mostly inhibitors | DNA fluorescent dye displacement counterscreen, fluorescence;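 note: loss of thiazole orange fluorescence as the dye is displaced from duplex DNA; 0% = ThO with dsDNA and no compound and -100% = ThO without dsDNA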
Endo IV inh – Endo IV (E. coli) inhibition counter-screen | hit rate 4% among 560 | E. coli Endo IV, fluorogenic AP-site DNA cleavage | shares compounds with APE1 inh-1 | AID 2565 | Potency, µM (titrated, usually from 27.1 µM), inactives show top-dose activity change, negative = inhibition, actives largely listed as inhibitors;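 note: plate controls were uninhibited enzyme wells for no effect and no enzyme buffer wells for full effect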
APE1 inh-2 – confirmation of inhibitors of human APE1 endonuclease; shares compounds with APE1 inh-1; purified APE1, fluorogenic abasic-site DNA cleavage; Potency, µM (highest dose often 57.1 µM), for inactives: top-dose activity change, negative = inhibition, actives largely listed as inhibitors; hit rate 44% among 750; note: nearly all actives have a fitted effect of over 30% in size
APE1 FP – APE1 (human) DNA binding inhibition, fluorescence polarization; shares compounds with APE1 inh-1; APE1 binding to TAMRA-labelled double-stranded DNA, fluorescence polarization displacement; Potency, µM (series often up to 28.5 µM), for the others: at the highest dose activity, negative = inhibition, actives largely listed as inhibitors; hit rate 7% among 480; AID 2573
Numbers without * were called inactive; i = inactive; ? = inconclusive; / = not tested or not shown; ! = not active in a repeat; [ ] = dose if it differs, or a comment. Unless noted, calls come from the whole dose curve; as a rule, active = well fitted curve in the direction sought with a large enough effect; inconclusive = small, poorly fitted or top-dose-only effect, or another doubt; inactive = no such curve, though single readings can be large; an effect the other way counts as inactive or inconclusive. Unless noted, % is set by controls: 0 for no effect and ±100 for the full control effect; potency is the fitted concentration of half-maximal effect.

SMILES	APE1 inh-1	BLM helicase inh	RECQ1 inh	L3MBTL1 block	JMJD2E inh	TDP1 inh	APE1 dye cs	Endo IV inh	APE1 inh-2	APE1 FP
Cc1ccc(NC(=O)CSc2nc(NS(=O)(=O)c3ccccc3)cc(=O)[nH]2)cc1	?	?	?	/	?	28µM*	/	/	-38%	/
CCCCc1nn2c(=O)cc(COC(=O)C(C)Oc3ccccc3)nc2s1 (stereo not given)	/	1%	/	/	/	7%	/	/	/	/
Cc1cc(=O)oc2cc(OCC(=O)N/N=C/c3ccccc3O)ccc12	23%	?	/	/	/	8%[0.0935 µM]	/	/	/	/
Cc1ccc2c(c1)C1C=CCC1C(C(=O)O)N2 (stereo not given)	16µM*	14µM*	8.9µM*	3.2µM*	?	/	?	0%	14µM*	-26%
COc1cc(CC(=O)O)ccc1O	-3%	0%	-10%	/	4%	0%	/	/	/	/
C=CCSC1=N/C(=C\c2ccc(C(=O)O)cc2)C(=O)S1	-3%	2%	i	-23%	?	28µM*	/	/	?	/
O=c1cc(-c2ccc(O)cc2)oc2c(O)c(O)c(O)c(O)c12	4.5µM*	10µM*	13µM*	3.2µM*	13µM*	/	-14%	6%	0.5µM*	12%
Fc1ccc(N2N=C(c3cccs3)CC2c2ccccc2)cc1 (stereo not given)	4%	-11%	-10%	/	?	13µM*	/	/	-26%	/
O=S(=O)(NC1CCCCC1)c1cccc(-c2nnc(-c3ccccc3)o2)c1	?	-5%	i	4%	?	-4%	1%	-6%	-4%[24.4 µM]	-10%
O=C(O)COc1ccc(CCNS(=O)(=O)c2ccccc2)s1	/	1%	/	/	/	/	/	/	/	/
COc1ccc(-c2nnc3n2N=C(c2c(OC)cccc2OC)CS3)cc1	-2%	-2%	-3%	/	/	7%	/	/	/	/
NNC(=O)c1ccc(CSc2n[nH]c(=O)[nH]c2=O)cc1	?	-15%	-26%	-12%	-19%	45µM*	/	/	/	/
C[C@H](CO)N1C[C@H](C)[C@@H](CN(C)S(=O)(=O)c2ccccc2)Oc2c(cccc2N(C)C)C1=O	11%	/	/	-7%	/	1%	/	/	/	/
COCCNc1nc(-c2ccoc2)nc2ccccc12	16%	-8%	-3%	/	/	/	/	/	/	/
CSc1ncc(C(=O)Nc2ccccc2C(F)(F)F)c(-c2ccccc2)n1	/	-7%	/	/	/	2%	/	/	/	/
CCc1ccc(-n2c(=O)c3c4c(sc3n(CC(=O)N3CCCCC3CC)c2=O)CCC4)cc1 (stereo not given)	/	-8%	/	/	/	1%	/	/	/	/
O=C(CN1CCCc2ccccc21)N/N=C/c1ccccc1	-6%	-3%	5%	-18%	-25%	8%	/	/	/	/
Cc1ccc(/C=C2\SC(=S)N(c3cccnc3)C2=O)o1	16µM*	-14%	?	/	11µM*	/	?	5%	-10%[24.4 µM]	6%
Cc1cc(C)c2nc(NNC(=O)c3ccc(S(=O)(=O)N4CCc5ccccc5C4)cc3)sc2c1	-1%	-10%	-3%	?	5%	0%	/	/	/	/
O=C(O[C@@H]1OC2COC(=O)c3cc(O)c(O)c(O)c3-c3c(cc(O)c(O)c3O)C(=O)O[C@@H]([C@H]1O)[C@@H]2O)c1cc(O)c(O)c(O)c1	0.071µM*	5.6µM*	-29%	0.1µM*	-2%	-4%	-7%	111%	0.05µM*	?
COc1cccc(C2c3c(ncn(-c4cccnc4)c3=N)Oc3ccc4ccccc4c32)c1 (stereo not given)	/	/	/	/	/	2%	/	/	/	/
Cc1cccc(Cn2cnc3c(cnn3C(C)(C)C)c2=O)c1	-4%	/	/	/	/	/	/	/	/	/
O=c1cc(-c2ccc(O)c(O)c2)oc2cc(O)c(C3OC(CO)C(O)C(O)C3O)c(O)c12 (stereo not given)	7.9µM*	-1%	-11%	16µM*	14µM*	-1%	?	45%	3.2µM*	5%
NC(=O)c1ccc2c(=O)n3c(-c4cc(Cl)c(N)c(Cl)c4)csc3nc2c1	-4%	-7%	?	/	?	79µM*	/	/	-26%	/
CC(=O)NC1[C@H](O)C[C@@](O)(C(=O)O)O[C@H]1[C@H](O)[C@H](O)CO (stereo not given in full)	/	1%	/	/	/	-1%	/	/	/	/
SMILES	APE1 inh-1	BLM helicase inh	RECQ1 inh	L3MBTL1 block	JMJD2E inh	TDP1 inh	APE1 dye cs	Endo IV inh	APE1 inh-2	APE1 FP
NS(=O)(=O)c1cc2c(cc1Cl)NCNS2(=O)=O	-3%	0%	-8%	0%	2%	5%	/	-3%[57.1 µM]	-17%	/
Cc1cccc(NC(=O)CN2C(=O)N/C(=C\c3cccn3-c3cccc(C(=O)O)c3)C2=O)c1	?	-5%	i	/	?	/	-1%	9%	?	2%
CN1CCc2cc3c(c4c2[C@H]1[C@H](O)c1ccccc1-4)OCO3	?	83%	81%	-3%	18µM*	8%	4.5µM*	8.9µM*	11µM*	13µM*
C/C(=N\NC(=O)c1ccc2nc[nH]c2c1)c1ccc([N+](=O)[O-])cc1	3%	5%	-5%	/	39%	79µM*	/	/	-22%	/
COc1ccc(CCNC(=O)C2CC2)cc1OC	0%	-1%	4%	-1%	5%	2%	/	/	/	/
O=c1c(OC2OC(CO)C(O)C(O)C2OC2OC(CO)C(O)C(O)C2OC2OC(CO)C(O)C(O)C2O)c(-c2ccc(O)c(O)c2)oc2cc(O)cc(O)c12 (stereo not given)	?	-2%	-8%	/	14µM*	/	-21%	2%	10µM*	?
CC(C)(C)n1ncc2c(=O)n(Cc3c(Cl)ccc(Cl)c3Cl)cnc21	-2%	/	/	/	/	/	/	/	/	/
